Test results: PubChem BioAssay AID1159580 (chemical genetic matrix, 2015)
Hit rate of the full screen: of about 5,500 compounds, about 2,000 (36%) were called active. Roughly 18% stayed inconclusive and do not appear here. Rule as the data show it: active = normalized growth mostly below about 0.91 (no sharp cut-off); inconclusive = no clear call, values can overlap the other calls; inactive = mostly above about 0.92. This is one part of the list.

Test: chemical genetic growth profiling, strain panel (AID 1159580);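 also: tested at 20 µM; growth read once vehicle control cultures reached saturation at 30 °C; 1 = growth at the plate median or of vehicle wells; lower values mean less growth of the strain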
Conditions: growth OD

Measured: normalized growth

O=C(O[C@@H]1Cc2c(O)cc(O)cc2O[C@@H]1c1ccc(O)c(O)c1)c1cc(O)c(O)c(O)c1
inactive: S. cerevisiae deletion strains, locus YJR066W, strain TOR1, hits give low values 0.93 | S. cerevisiae deletion strains, locus YKL009W, strain mrt4, hits give low values 1.02 | S. cerevisiae deletion strains, locus YKL068W, hits give low values 1.01 | S. cerevisiae deletion strains, locus YKL085W, strain MDH1 (second series), hits give low values 0.997 | S. cerevisiae deletion strains, locus YKL085W, strain MDH1, hits give low values 0.997 | S. cerevisiae deletion strains, locus YKL160W, strain elf1, hits give low values 0.97 | S. cerevisiae deletion strains, locus YKR001C, strain vps1, hits give low values 1.04 | S. cerevisiae deletion strains, locus YKR026C, strain gcn3, hits give low values 1.03 | S. cerevisiae deletion strains, locus YKR091W, strain srl3, hits give low values 1.02 | S. cerevisiae deletion strains, locus YLL001W, strain dnm1, hits give low values 0.982 | S. cerevisiae deletion strains, locus YLL026W, hits give low values 1.03 | S. cerevisiae deletion strains, locus YLL041C, strain sdh2, hits give low values 1.02 | S. cerevisiae deletion strains, locus YLR027C, strain aat2, hits give low values 0.993 | S. cerevisiae deletion strains, locus YLR039C, strain RIC1, hits give low values 0.715 | S. cerevisiae deletion strains, locus YLR102C, strain apc9, hits give low values 1.01 | S. cerevisiae deletion strains, locus YLR113W, strain HOG1, hits give low values 1.01 | S. cerevisiae deletion strains, locus YLR221C, strain rsa3, hits give low values 1.01 | S. cerevisiae deletion strains, locus YLR258W, strain gsy2, hits give low values 0.952 | S. cerevisiae deletion strains, locus YLR262C, strain YPT6 (second series), hits give low values 0.909 | S. cerevisiae deletion strains, locus YLR268W, strain sec22, hits give low values 0.94 | S. cerevisiae deletion strains, locus YLR320W, strain mms22, hits give low values 1.02 | S. cerevisiae deletion strains, locus YLR357W, strain rsc2, hits give low values 0.865 | S. cerevisiae deletion strains, locus YLR370C, strain arc18, hits give low values 0.935 | S. cerevisiae deletion strains, locus YLR371W, strain rom2, hits give low values 0.916 | S. cerevisiae deletion strains, locus YLR384C, strain iki3, hits give low values 1.03 | S. cerevisiae deletion strains, locus YLR418C, strain cdc73, hits give low values 0.963 | S. cerevisiae deletion strains, locus YML032C, strain rad52, hits give low values 1.02 | S. cerevisiae deletion strains, locus YML120C, strain ndi1, hits give low values 1 | S. cerevisiae deletion strains, locus YML124C, strain tub3, hits give low values 1.03 | S. cerevisiae deletion strains, locus YMR078C, strain ctf18, hits give low values 1.02 | S. cerevisiae deletion strains, locus YMR129W, hits give low values 1.03 | S. cerevisiae deletion strains, locus YMR205C, strain PFK2, hits give low values 1.03 | S. cerevisiae deletion strains, locus YMR223W, strain ubp8, hits give low values 0.985 | S. cerevisiae deletion strains, locus YMR231W, strain pep5, hits give low values 0.972 | S. cerevisiae deletion strains, locus YMR263W, strain SAP30, hits give low values 0.997 | S. cerevisiae deletion strains, locus YMR307W, strain GAS1, hits give low values 0.606 | S. cerevisiae deletion strains, locus YNL067W, strain RPL9B, hits give low values 0.961 | S. cerevisiae deletion strains, locus YNL071W, strain lat1, hits give low values 1.02 | S. cerevisiae deletion strains, locus YNL183C, strain NPR1, hits give low values 0.938 | S. cerevisiae deletion strains, locus YNL233W, strain BNI4, hits give low values 0.932 | S. cerevisiae deletion strains, locus YNL248C, strain rpa49, hits give low values 0.973 | S. cerevisiae deletion strains, locus YNL250W, strain rad50, hits give low values 1.04 | S. cerevisiae deletion strains, locus YNL271C, strain bni1, hits give low values 1.02 | S. cerevisiae deletion strains, locus YNL298W, strain CLA4, hits give low values 1.01 | S. cerevisiae deletion strains, locus YNL307C, strain MCK1, hits give low values 1.01 | S. cerevisiae deletion strains, locus YNL322C, strain KRE1 (second series), hits give low values 1.06 | S. cerevisiae deletion strains, locus YNR049C, strain mso1, hits give low values 1.04 | S. cerevisiae deletion strains, locus YNR052C, strain pop2, hits give low values 0.989 | S. cerevisiae deletion strains, locus YOL012C, strain htz1 0.447 | S. cerevisiae deletion strains, locus YOL147C, strain pex11, hits give low values 1.02 | S. cerevisiae deletion strains, locus YOR001W, strain rrp6, hits give low values 1.01 | S. cerevisiae deletion strains, locus YOR061W, strain CKA2, hits give low values 0.925 | S. cerevisiae deletion strains, locus YOR069W, strain VPS5, hits give low values 0.97 | S. cerevisiae deletion strains, locus YOR070C, strain gyp1, hits give low values 0.97 | S. cerevisiae deletion strains, locus YOR080W, strain dia2, hits give low values 0.983 | S. cerevisiae deletion strains, locus YOR083W, strain WHI5, hits give low values 0.961 | S. cerevisiae deletion strains, locus YOR136W, strain idh2, hits give low values 1.01 | S. cerevisiae deletion strains, locus YOR144C, strain elg1, hits give low values 1.02 | S. cerevisiae deletion strains, locus YOR184W, strain ser1, hits give low values 0.969 | S. cerevisiae deletion strains, locus YOR231W, strain MKK1, hits give low values 0.992 | S. cerevisiae deletion strains, locus YOR265W, strain rbl2, hits give low values 0.988 | S. cerevisiae deletion strains, locus YOR270C, strain vph1, hits give low values 0.923 | S. cerevisiae deletion strains, locus YOR290C, strain snf2, hits give low values 0.97 | S. cerevisiae deletion strains, locus YOR316C, strain cot1, hits give low values 1.03 | S. cerevisiae deletion strains, locus YPL055C, strain LGE1, hits give low values 0.761 | S. cerevisiae deletion strains, locus YPL078C, strain atp4, hits give low values 0.986 | S. cerevisiae deletion strains, locus YPL106C, strain sse1, hits give low values 0.896 | S. cerevisiae deletion strains, locus YPL240C, strain hsp82, hits give low values 1.01 | S. cerevisiae deletion strains, locus YPL241C, strain CIN2, hits give low values 0.973 | S. cerevisiae deletion strains, locus YPL256C, strain CLN2, hits give low values 1.01 | S. cerevisiae deletion strains, locus YPR119W, strain clb2, hits give low values 1.04 | S. cerevisiae deletion strains, locus YPR141C, strain kar3, hits give low values 1 | S. cerevisiae deletion strains, locus YPR163C, strain tif3, hits give low values 1.03 | S. cerevisiae deletion strains, locus YPR167C, strain met16, hits give low values 1.03 | S. cerevisiae deletion strains, strain wtn01, hits give low values 0.963
active: S. cerevisiae deletion strains, locus YJR043C, strain POL32, hits give low values 0.792 | S. cerevisiae deletion strains, locus YLR058C, strain SHM2, hits give low values 0.883 | S. cerevisiae deletion strains, locus YLR342W, strain FKS1 (second series), hits give low values 0.628 | S. cerevisiae deletion strains, locus YLR342W, strain FKS1, hits give low values 0.831 | S. cerevisiae deletion strains, locus YML016C, strain PPZ1, hits give low values 0.841 | S. cerevisiae deletion strains, locus YMR058W, strain fet3, hits give low values 0.564 | S. cerevisiae deletion strains, locus YMR125W, strain sto1, hits give low values 1.12 [resistant] | S. cerevisiae deletion strains, locus YNL209W, strain ssb2, hits give low values 0.597 | S. cerevisiae deletion strains, locus YOL006C, strain TOP1, hits give low values 0.507 | S. cerevisiae deletion strains, locus YOR106W, strain vam3, hits give low values 0.622 | S. cerevisiae deletion strains, locus YPL051W, strain arl3, hits give low values 0.776 | S. cerevisiae strains, strain wild type, hits give low values 0.702
